The panel holds about 83,000 compounds, 20% with a hit somewhere; the sample as a whole holds those more often.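 A percent growth of 40 corresponds to 60% growth inhibition; 0 means no net growth; -100 means all cells died. Active threshold: below 10.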 Values without a mark were called inactive. Active and inactive are the calls of the source.
Experiments:
Assay in all cases: NCI-60 one-dose screen, 48 h (100 = growth as untreated, 0 = no growth, -100 = all killed)
Settings in all cases: 10 µM unless noted
SK-MEL-2 melanoma = tested on: SK-MEL-2 melanoma
EKVX NSCLC = tested on: EKVX NSCLC
SN12C renal = tested on: SN12C renal
UO-31 renal = tested on: UO-31 renal
TK-10 renal = tested on: TK-10 renal
ACHN renal = tested on: ACHN renal
CAKI-1 renal = tested on: CAKI-1 renal
A498 renal = tested on: A498 renal
CCRF-CEM leukemia = tested on: CCRF-CEM leukemia
MOLT-4 leukemia = tested on: MOLT-4 leukemia
SR leukemia = tested on: SR leukemia
RPMI-8226 leukemia = tested on: RPMI-8226 leukemia
OVCAR-8 ovarian = tested on: OVCAR-8 ovarian
OVCAR-5 ovarian = tested on: OVCAR-5 ovarian
OVCAR-4 ovarian = tested on: OVCAR-4 ovarian
SK-OV-3 ovarian = tested on: SK-OV-3 ovarian
IGROV1 ovarian = tested on: IGROV1 ovarian
OVCAR-3 ovarian = tested on: OVCAR-3 ovarian
HS 578T breast = tested on: HS 578T breast
NCI/ADR-RES ovarian = tested on: NCI/ADR-RES ovarian

SMILES | growth (SK-MEL-2 melanoma) [%] | growth (EKVX NSCLC) [%] | growth (SN12C renal) [%] | growth (UO-31 renal) [%] | growth (TK-10 renal) [%] | growth (ACHN renal) [%] | growth (CAKI-1 renal) [%] | growth (A498 renal) [%] | growth (CCRF-CEM leukemia) | growth (MOLT-4 leukemia) | growth (SR leukemia) | growth (RPMI-8226 leukemia) | growth (OVCAR-8 ovarian) | growth (OVCAR-5 ovarian) [%] | growth (OVCAR-4 ovarian) [%] | growth (SK-OV-3 ovarian) [%] | growth (IGROV1 ovarian) | growth (OVCAR-3 ovarian) | growth (HS 578T breast) [%] | growth (NCI/ADR-RES ovarian)
CCOC(=O)Cn1c(=O)c2c3ccccc3n(C)c2n2nnc(-c3ccccc3)c12 | 97.1 | 85.8 | 81.8 | 81.2 | 129 | 91.8 | 81.2 | 134 | 68.4% | -40.7% (active) | -50.7% (active) | 65% | 113% | 74.3 | 102 | 117 | 58.6% | 100% | 82.1 | 85.7%
COc1ccc(C2=CN3CC=CCC3CC2=O)cc1 (stereo not given) | 92.1 | 104 | 97 | 95.6 | 103 | 115 | 99.7 | 93.7 | 108% | 95% | 90.3% | 97.9% | 91% | 106 | 109 | 106 | 111% | 102% | 98.3 | 107%
CCOC(=O)NN1CC(O)=C(c2nc(-c3ccc(Br)cc3)cs2)C1=N | 128 | 104 | 161 | 87 | 116 | 111 | 92.9 | 93.4 | 86.2% | 75.9% | 61.4% | 115% | 97% | 89.5 | 118 | 108 | 53% | 99.9% | 110 | 108%
COc1ccc(/C=C/C(=O)c2cc3c(N)c(C(=O)Nc4ccccc4C)sc3nc2C)cc1 | 14.5 | 43.3 | 26.4 | 40.4 | 32 | 38.7 | 23.3 | 16.7 | 16.4% | 27.6% | 15.2% | -7.33% (active) | 6.22% (active) | 36.6 | 54 | 21.2 | 30.6% | 1.23% (active) | 10.4 | 7.7% (active)
S=c1ssnc1-c1cccs1 | 103 | 104 | 106 | 99.9 | 99.5 | 107 | 92.1 | 23.4 | 97.5% | 84.9% | 98.6% | 97.3% | 113% | 115 | 99.8 | 98.4 | -4.8% (active) | 78.9% | 46.6 | 97.2%
COc1ccc2c(c1)c(-c1nc(-c3cn(C)c4ncccc34)cs1)cn2CCO | 93 | 67.5 | 86.1 | 67.7 | 83 | 72.1 | 88.7 | 49.3 | 43.3% | 58.2% | 58.2% | 50.5% | 73% | 76 | 45.5 | 89.8 | 85.2% | 99.1% | 80.9 | 90%
C=C(CN1CC=CCC1)[C@@H]1CC[C@]2(CO)CC[C@]3(C)[C@H](CC[C@@H]4[C@@]5(C)CC[C@H](O)C(C)(C)[C@@H]5CC[C@]43C)[C@@H]12 | 110 | 104 | 98.1 | 93.7 | 123 | 114 | 106 | 112 | 91.3% | 86.5% | 76.9% | 88% | 101% | 109 | 92.8 | 107 | 107% | 102% | 95.3 | 90.1%
N#C/C(=C\c1ccc(Br)cc1)c1cc2ccccc2[nH]1 | 114 | 91 | 97.6 | 86.8 | 119 | 102 | 92.7 | 89.1 | -42.4% (active) | 84.5% | 81.2% | 78.9% | 96.8% | 93.9 | 112 | 81 | 91.4% | 107% | 98.4 | 98.7%

Reference: PubChem BioAssay (NCI)
